What follows are molecules tested on LEGO organoid PTN (PTEN-/-; TP53-/-; NF1-/-) (assay: bioluminescence (viable cell) signal fold change after vs before treatment, normalised to DMSO (ratio); higher = more tumour cell growth / less inhibition). Conditions: 10 µM; treatment time 6 days.
Method: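 Luc2-labelled iPSC-derived glioblastoma-like organoids (LEGOs, genotypes PT = PTEN-/-;TP53-/-, PTCC = plus CDKN2A/B-/-, PTN = plus NF1-/-) were treated with 10 uM drug for 6 days (applied every other day) at 37 C. Bioluminescence imaging was done before treatment and 2 days after the last dose. BLI signals were normalised to the DMSO control on the same day and then to the pre-treatment signal (N=3).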
CN1C(C(=O)Nc2ccccn2)=C(O)c2ccccc2S1(=O)=O [Piroxicam] showed a bioluminescence of 1.14. CS(=O)(=O)O.Cc1ccc(NC(=O)c2ccc(CN3CCN(C)CC3)cc2)cc1Nc1nccc(-c2cccnc2)n1 [Imatinib Mesylate] showed a bioluminescence of 2.11. In the case of COc1cccc2c1C(=O)c1c(O)c3c(c(O)c1C2=O)C[C@@](O)(C(=O)CO)C[C@@H]3O[C@H]1C[C@H](N)[C@@H](O)[C@H](C)O1.Cl [Epirubicin hydrochloride], the bioluminescence is reported as 0.00894. Work on CCN1CCN(C(=O)N[C@@H](C(=O)N[C@@H]2C(=O)N3[C@@H]2SC(C)(C)[C@@H]3C(=O)[O-])c2ccccc2)C(=O)C1=O.[Na+] [Piperacillin sodium salt] yielded a bioluminescence of 0.935. For CC[C@@H]1/C=C(\C)C[C@H](C)C[C@H](OC)[C@H]2O[C@@](O)(C(=O)C(=O)N3CCCC[C@H]3C(=O)O[C@H](/C(C)=C/[C@@H]3CC[C@H](Cl)[C@H](OC)C3)[C@H](C)[C@@H](O)CC1=O)[C@H](C)C[C@@H]2OC [Pimecrolimus], the bioluminescence was 0.347. CC(=O)Oc1ccccc1C(=O)O [Aspirin] showed a bioluminescence of 0.737. With CC1=C(/C=C/C(C)=C/C=C/C(C)=C/C(=O)O)C(C)(C)CCC1 [Tretinoin] the bioluminescence was 1.41. CO[C@H]1C[C@@H]2CC[C@@H](C)[C@@](O)(O2)C(=O)C(=O)N2CCCC[C@H]2C(=O)O[C@H]([C@H](C)C[C@@H]2CC[C@@H](OC(=O)C(C)(CO)CO)[C@H](OC)C2)CC(=O)[C@H](C)/C=C(\C)[C@@H](O)[C@@H](OC)C(=O)[C@H](C)C[C@H](C)/C=C/C=C/C=C/1C [Temsirolimus] showed a bioluminescence of 0.856. Molecule CCc1cc(/C(C)=N/OCc2ccc(C3CCCCC3)c(C(F)(F)F)c2)ccc1CN1CC(C(=O)O)C1 [Siponimod] has a bioluminescence of 0.811. With Cl.O.O=C1Cc2cc(CCN3CCN(c4nsc5ccccc45)CC3)c(Cl)cc2N1 [Ziprasidone hydrochloride monohydrate] the bioluminescence was 0.716. CC(C)(C)c1cc(C(C)(C)C)c(NC(=O)c2c[nH]c3ccccc3c2=O)cc1O [Ivacaftor] showed a bioluminescence of 0.603. With Nc1nc(NC2CC2)c2ncn([C@H]3C=C[C@@H](CO)C3)c2n1 [Abacavir] the bioluminescence was 3.33. Nc1cccc2c1CN(C1CCC(=O)NC1=O)C2=O (stereo not drawn) [Lenalidomide] showed a bioluminescence of 3.63. Cl.CN(C)CC\C=C1\c2ccccc2CCc2ccccc12 [Amitriptyline hydrochloride] showed a bioluminescence of 1.12. COc1ccccc1Oc1c(NS(=O)(=O)c2ccc(C(C)(C)C)cc2)nc(-c2ncccn2)nc1OCCO [Bosentan] was tested, and the bioluminescence was 1.28. Nc1[nH]c(=O)ncc1F [Fluorocytosine] gave a bioluminescence of 1.26. For C[C@H](Cn1cnc2c(N)ncnc21)OCP(=O)(O)O [Tenofovir], the bioluminescence was 1.12. In the case of C[C@@H]1O[C@@H]1P(=O)(O)O.NC(CO)(CO)CO [Fosfomycin Tromethamine], the bioluminescence is reported as 0.813. Work on C[N+](C)(C)CCO.[Cl-] [Choline chloride] yielded a bioluminescence of 2.09. With Nc1ncnc2c1ncn2[C@@H]1O[C@H](CO)[C@@H](O)[C@H]1OP(=O)(O)O [Adenosine-2'-monophosphate] the bioluminescence was 1.26. In the case of CC1=NN(c2ccccc2)C(=O)C1 [Edaravone], the bioluminescence is reported as 1.12. With O=C([O-])CCCc1ccccc1.[Na+] [Sodium Phenylbutyrate] the bioluminescence was 3.02. C[C@H]1C[C@@H]2[C@H]([C@@H](O)C[C@@]3(C)[C@H]2CC[C@]3(O)C(=O)CO)[C@@]2(C)C=CC(=O)C=C12 [Methylprednisolone] was tested, and the bioluminescence was 1.17. CCC1=C[C@@H]2CN(C1)Cc1c([nH]c3ccccc13)[C@@](C(=O)OC)(c1cc3c(cc1OC)N(C)[C@H]1[C@@](O)(C(=O)OC)[C@H](OC(C)=O)[C@]4(CC)C=CCN5CC[C@]31[C@@H]54)C2.O=C(O)[C@H](O)[C@@H](O)C(=O)O.O=C(O)[C@H](O)[C@@H](O)C(=O)O [Vinorelbine Tartrate] showed a bioluminescence of 0.805. Work on COc1cc2ncnc(Nc3ccc(F)c(Cl)c3)c2cc1OCCCN1CCOCC1 [Gefitinib] yielded a bioluminescence of 2.43. For CS(=O)(=O)OCCCCOS(C)(=O)=O [Busulfan], the bioluminescence was 2.3. O=C1NC(=O)C(c2ccccc2)(c2ccccc2)N1 [Phenytoin] was tested, and the bioluminescence was 1.39. With CCCN(CCc1cccs1)[C@H]1CCc2c(O)cccc2C1 [Rotigotine] the bioluminescence was 1.77. In the case of Cc1cccc(C)c1OCC(=O)N[C@@H](Cc1ccccc1)[C@@H](O)C[C@H](Cc1ccccc1)NC(=O)[C@H](C(C)C)N1CCCNC1=O [Lopinavir], the bioluminescence is reported as 0.66. CC(C)Oc1ccc(-c2nc(-c3cccc4c3CC[C@@H]4NCCO)no2)cc1C#N [Ozanimod] was tested, and the bioluminescence was 0.741. O=C1Nc2ccc(Cl)cc2[C@@](C#CC2CC2)(C(F)(F)F)O1 [Efavirenz] showed a bioluminescence of 0.908. In the case of Cl.OC[C@H]1NC[C@H](O)[C@@H](O)[C@H]1O [Migalastat hydrochloride], the bioluminescence is reported as 0.719. In the case of CCCN(CCC)CCc1cccc2c1CC(=O)N2.Cl [Ropinirole hydrochloride], the bioluminescence is reported as 0.313. Work on CN1CC(=O)N2[C@H](c3ccc4c(c3)OCO4)c3[nH]c4ccccc4c3C[C@@H]2C1=O [Tadalafil] yielded a bioluminescence of 0.562. For CCC1=CC2CN(C1)Cc1c([nH]c3ccccc13)[C@](C(=O)OC)(c1cc3c(cc1OC)N(C)[C@H]1[C@@](O)(C(=O)OC)[C@H](OC(C)=O)[C@]4(CC)C=CCN5CC[C@]31[C@@H]54)C2.O=C(O)[C@H](O)[C@@H](O)C(=O)O.O=C(O)[C@H](O)[C@@H](O)C(=O)O (stereo partly drawn) [Vinorelbine ditartrate], the bioluminescence was 1.54. For CCOC(=O)c1ccc(C#Cc2ccc3c(c2)C(C)(C)CCS3)nc1 [Tazarotene], the bioluminescence was 1.11. In the case of CN(C)CCc1c[nH]c2ccc(CS(=O)(=O)N3CCCC3)cc12.O=C(O)CC(O)C(=O)O [Almotriptan Malate], the bioluminescence is reported as 0.959. CC(C)c1c(C(=O)Nc2ccccc2)c(-c2ccccc2)c(-c2ccc(F)cc2)n1CC[C@@H](O)C[C@@H](O)CC(=O)[O-].CC(C)c1c(C(=O)Nc2ccccc2)c(-c2ccccc2)c(-c2ccc(F)cc2)n1CC[C@@H](O)C[C@@H](O)CC(=O)[O-].[Ca+2] [Atorvastatin Calcium] gave a bioluminescence of 0.0875.
